Among the data in PubChem BioAssay AID951 (NMMLSC, 2007) are inhibition values, retold here.

About 140 (0.074%) of roughly 190,000 compounds were called active. Cut-off read from the data, not from the text of the source: active = inhibition above about 40%. Shown is part of a subset that was picked to be rich in actives.

The assay deals with Bcl-2-like protein 10 (Homo sapiens) (UniProt Q9HD36). Put plainly: Bcl-B and Bim peptide interaction disruptors – biochemical, multiplexed, human Bcl-2 family, primary screen (AID 951).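 Note: 0% = tracer peptide without compound and 100% = reference inhibitor peptide.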 Conditions: bead-based flow cytometry, Bim peptide-Bcl-B binding; at 10 µM; hits give high values.
Bcl-2-like protein 10 (Homo sapiens), sequence (Q9HD36 whole entry, looked up): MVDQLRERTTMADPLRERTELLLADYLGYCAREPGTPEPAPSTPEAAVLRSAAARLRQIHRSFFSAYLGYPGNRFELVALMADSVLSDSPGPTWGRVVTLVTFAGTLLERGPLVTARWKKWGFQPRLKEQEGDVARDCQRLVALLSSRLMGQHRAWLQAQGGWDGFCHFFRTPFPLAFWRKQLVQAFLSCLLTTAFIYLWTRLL
In the case of `Cc1c(CN2CCCCC2)c(O)n(CCO)c(=O)c1C#N`, the inhibition is -3% (inactive).

Consider `Cc1cccc(NC(=S)N2CCCC(c3nc4ccccc4[nH]3)C2)c1` (stereo not drawn), for which the inhibition was -14% (inactive).

As for `Cc1ccc(C(C)NC(=O)Cn2nc(C)c([N+](=O)[O-])c2C)cc1` (stereo not drawn), the inhibition was -3% (inactive).

As for `COC(=O)c1onc(-c2c(OC)cc(OC)cc2OC)c1C(=O)OC`, the inhibition is -1% (inactive).

In the case of `CC1CCCC(NC(=O)COC(=O)[C@@H]2CC(O)CN2S(=O)(=O)c2ccc3c(c2)OCCO3)C1C` (stereo partly drawn), the inhibition was -1% (inactive).

On to `COc1cc(C2/C(=C(\O)c3ccc4c(c3)CC(C)O4)C(=O)C(=O)N2Cc2ccco2)ccc1O` (stereo not drawn), for which the inhibition is 1% (inactive).

As for `CC(Cc1cccs1)NC(=O)c1cccc(Cl)c1` (stereo not drawn), the inhibition is -4% (inactive).

As for `CCO[C@H]1OC(C(=O)N2CCN(Cc3ccccc3)CC2)=C[C@@H](c2cn(C(C)=O)c3ccccc23)[C@@H]1CCCO`, the inhibition was -3% (inactive).

As for `CCCCc1ccc(NC(=S)N2CCCC(CO)C2)cc1` (stereo not drawn), the inhibition was -7% (inactive).

As for `CC(C)(C)C(=O)NC(NC(=S)Nc1ccc(S(N)(=O)=O)cc1)C(Cl)(Cl)Cl` (stereo not drawn), the inhibition is 49% (active).

For `COc1ccc(C(=O)Nc2sc(C)c(C)c2CN2CCOCC2)cc1`, the inhibition is -7% (inactive).

On to `Cc1cc(C(=O)N/N=C/c2ccc(O)c([N+](=O)[O-])c2)c(C)n1-c1ccc(F)cc1`, for which the inhibition is 10% (inactive).

On to `CS(=O)(=O)c1ccc2nc(NC(=O)c3ccc(Cl)nc3)sc2c1`, for which the inhibition was -2% (inactive).

With `Cc1ccc(C(=O)Nc2ccc(C)c(S(=O)(=O)N(C)C)c2)s1`, the inhibition was 0% (inactive).

Take `Cc1ccc2nc(-c3ccncc3)cc(C(=O)Nc3ccc(OC(F)F)cc3)c2c1`: the inhibition was 1% (inactive).

Turning to `CCC1(CC)NC(=O)N(Cc2nc3ccccc3s2)C1=O`, the inhibition is -3% (inactive).

`CCOc1cc2[nH]c(=O)n(Cc3ccc(C(=O)NCCCN4CCCC4=O)cc3)c(=O)c2cc1OCC`: the inhibition is -6% (inactive).

As for `CC(=O)C1C(c2ccc(Cl)cc2)c2c(n[nH]c2C)CC1(C)O` (stereo not drawn), the inhibition is -4% (inactive).

With `O=C(NC(=S)NC1CCSC1=O)c1ccccc1F` (stereo not drawn), the inhibition is -3% (inactive).

In the case of `N#Cc1ccccc1NC(=O)COc1c(Br)cc(Br)c2cccnc12`, the inhibition is -7% (inactive).

Take `COc1ccc2c(c1)CC[C@@H]1[C@@H]2CC[C@]2(C)C(=O)CC[C@@H]12`: the inhibition is -3% (inactive).

With `Cc1ccc(C2=NN(C(=O)CSc3nc(N)cc(N)n3)C(c3ccco3)C2)cc1` (stereo not drawn), the inhibition is -27% (inactive).

As for `CC1CCc2sc(C(=O)N/N=C/C3CCCCC3)cc2C1` (stereo not drawn), the inhibition was -6% (inactive).

With `S=c1nc(C23CC4CC(CC(C4)C2)C3)nc2sccn12`, the inhibition was 2% (inactive).

Consider `OCCNCCOc1ccc(Cl)c(Cl)c1`, for which the inhibition was -5% (inactive).

For the molecule `COc1ccc(-c2nn(-c3ccccc3)cc2/C=C\C(=O)N2CCOCC2)cc1[N+](=O)[O-]`, the inhibition is -1% (inactive).

`Cc1ccccc1C(=O)OC1OC(=O)C(Cl)=C1Nc1ccccc1` (stereo not drawn): the inhibition was -2% (inactive).

Turning to `CC(C)NC(=O)c1ccc(Cl)cc1Cl`, the inhibition was -2% (inactive).

With `CC(C)(C)NC(=O)NC(=O)CN1CCC(Cc2ccccc2)CC1`, the inhibition is -1% (inactive).

For the molecule `O=C(CC(NC(=O)c1ccccc1)c1ccccc1)Nc1ccc(F)c(F)c1` (stereo not drawn), the inhibition was -6% (inactive).

For `O=C(CSc1nn(-c2ccc(F)cc2)c(=S)s1)NC1CCS(=O)(=O)C1` (stereo not drawn), the inhibition was -1% (inactive).

As for `O=C(NNC(=S)NCCCN1CCOCC1)c1ccncc1`, the inhibition was -2% (inactive).

Turning to `COc1ccc(Cl)cc1N(CC(=O)N1CCCCC1)S(C)(=O)=O`, the inhibition was -5% (inactive).

Regarding `CCOc1cc(NC(=S)NCCCOC)c(OCC)cc1NC(=O)c1ccco1`, the inhibition is -11% (inactive).

Turning to `COC(C(=O)NCc1ccccc1C)c1ccccc1` (stereo not drawn), the inhibition is -11% (inactive).

As for `O=C(Nc1ccc(F)cc1)C1CCN(C(=O)c2ccc([N+](=O)[O-])cc2)CC1`, the inhibition is 6% (inactive).

Take `CCCN(CCC)c1c([N+](=O)[O-])c(=O)oc2ccccc12`: the inhibition is 32% (inactive).

Take `Cc1ccn(-c2cccc(-n3ccc(C)n3)n2)n1`: the inhibition is 0% (inactive).

Regarding `CC1=NN(C(=O)CCCc2ccccc2)C(O)(C(F)(F)F)C1` (stereo not drawn), the inhibition was -2% (inactive).

Consider `N#CCSc1nn(-c2ccc(F)cc2)c(=S)s1`, for which the inhibition is -7% (inactive).

For the molecule `CSCc1cc(N(C)C)nc(SCc2ccc(Cl)cc2Cl)n1`, the inhibition was 69% (active).

For `COCCN(Cc1nc(-c2ccc(C(F)(F)F)cc2)no1)C(C)C`, the inhibition was -5% (inactive).

As to `Cc1cccc(-n2c(SCC(=O)Nc3cccc(S(=O)(=O)NC4=NCCCCC4)c3)nc3ccccc3c2=O)c1C`, the inhibition was -4% (inactive).

With `Cc1ccc(Nc2nc(CSc3nnc(-c4ccncc4)n3-c3ccccc3C)cs2)cc1`, the inhibition was -11% (inactive).

Consider `N/C(=N/O)c1cccn1Cc1ccccc1[N+](=O)[O-]`, for which the inhibition was -4% (inactive).

For the molecule `O=C(NCC1CCCO1)C1CCN(C2CCN(C(=O)C3CCCCC3)CC2)CC1` (stereo not drawn), the inhibition is 0% (inactive).

Take `Cc1cccc(C(=O)N2CCC(c3nc4ccccc4s3)CC2)c1`: the inhibition is -2% (inactive).

For `CCNC(=O)COC(=O)CCNC(=O)c1cccc(C)c1`, the inhibition was -4% (inactive).

Turning to `CC1(C)CC(N(Cc2ccccc2)C(=O)Cc2ccccc2)CCO1` (stereo not drawn), the inhibition is -3% (inactive).

As for `CCCC1NC(=S)NC(C)=C1C(C)=O` (stereo not drawn), the inhibition is -2% (inactive).

With `CC(C)(C)c1ccc(/C=C2\SC(=O)N=C2N)cc1`, the inhibition was -3% (inactive).

Take `CCOc1ccc(NC(=O)CN(C)CC(=O)NC(C)c2ccccc2)cc1OCC` (stereo not drawn): the inhibition was -4% (inactive).

As for `Cc1ccccc1NCC(=O)N/N=C\c1ccc([N+](=O)[O-])s1`, the inhibition is -3% (inactive).

Regarding `CCCCN1C(=O)c2ccc(C(=O)Nc3ccc(S(=O)(=O)N(C)C)cc3)cc2C1=O`, the inhibition was 0% (inactive).

Regarding `CCCCN(CC(=O)NC(C)(C)C)C(=O)C(=O)Nc1ccc2c(c1)OCCO2`, the inhibition was 1% (inactive).

`O=C(CCC1CCCN(Cc2ccc(O)c(Cl)c2)C1)NCc1ccccc1F` (stereo not drawn): the inhibition is -1% (inactive).

Take `Cc1ccccc1NC(=O)CSC1=NCCN1`: the inhibition is -6% (inactive).

`CNC(=O)C(=O)N/N=C/c1ccccn1`: the inhibition is 2% (inactive).

On to `NC(=O)c1ccccc1N=Cc1ccc2ccccc2c1`, for which the inhibition is -4% (inactive).

Regarding `CCOc1ccccc1/C=N/NC(=O)CNC(=O)COc1ccccc1`, the inhibition was 74% (active).

As for `CC(=O)c1c(N2CCN(c3ccc(F)cc3)CC2)nc(=S)n(-c2ccccc2)c1C`, the inhibition is -11% (inactive).

As for `COc1ccc(-n2cc(CNC3CCOCC3)c(-c3cccc(F)c3)n2)cc1`, the inhibition was -5% (inactive).

Regarding `O=C(N/N=C/c1cc2c(cc1Br)OCO2)C1COc2ccccc2O1` (stereo not drawn), the inhibition is 1% (inactive).
